High-throughput results: PubChem, National Center for Advancing Translational Sciences (NCATS)
Only some compounds are listed: those with a hit (about 0.52% of all), similar ones and a draw of the others.
PINK1 expr mod: PINK1 expression modulation; PINK1 immunofluorescence, high-content cytometry, 24 h; Potency, µM (series often up to 76.6 µM), for inactives: at the highest dose activation (PINK1 increase), hits mostly activators; hit rate 0.2% among 410,000; AID 624263; active means well fitted activation curve with a large enough effect; inconclusive means small, poorly fitted or top-dose-only effect; cell line not stated here; further: % of control where 0% means no effect; nearly all actives have a fitted effect of over 65% in size
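Cells are seeded, rested 12 hours, then given compound at five concentrations or DMSO for 24 hours. After fixation, blocking and antibody staining, PINK1 amount and mitochondrial localization are scored; CCCP serves as control.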
Vif-APOBEC3G blk: blocks the Vif interaction with human APOBEC3G | Q9HC16 | HeLa A3G-eYFP + Vif (tagged APOBEC3G with the HIV-1 protein that degrades it), YFP fluorescence, overnight | Potency, µM (highest dose often 46.1 µM), for the others: at the top dose activity, negative = active, most hits filed as inhibitors | hit rate 0.076% among 410,000; further: on the % scale 0 is the no-effect control and ±100 the full control effect; nearly all actives have a fitted effect of over 60% in size
Target sequence (Q9HC16 whole entry, looked up): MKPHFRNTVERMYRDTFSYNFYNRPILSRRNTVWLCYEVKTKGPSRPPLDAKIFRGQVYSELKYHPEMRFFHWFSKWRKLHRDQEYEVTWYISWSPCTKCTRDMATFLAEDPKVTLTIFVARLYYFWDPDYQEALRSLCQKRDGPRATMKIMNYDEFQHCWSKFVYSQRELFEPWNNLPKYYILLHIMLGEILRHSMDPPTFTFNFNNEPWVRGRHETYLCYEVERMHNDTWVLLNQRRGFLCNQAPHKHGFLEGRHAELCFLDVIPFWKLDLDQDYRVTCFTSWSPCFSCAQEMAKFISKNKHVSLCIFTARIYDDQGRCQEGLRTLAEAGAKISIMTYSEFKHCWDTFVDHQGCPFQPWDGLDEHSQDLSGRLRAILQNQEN
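HeLa cells stably expressing Vif and C-terminally eYFP-tagged A3G, seeded overnight at 37 deg C, then exposed to compound by pintool overnight at 37 deg C. Rise in yellow fluorescence (Ex 488/Em 500-530, Acumen) marks blocked Vif-driven A3G degradation.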
Epigenetic derep: epigenetic control regulation, reporter derepression; murine LDR cells, GFP reporter derepression, 30 h; Potency, µM (series often up to 53.9 µM), for the others: top-dose GFP activation, usual class: activators; hit rate 0.2% among 280,000; AID 1865; further: % of control where 0% means no effect; nearly all actives have a fitted effect of over 60% in size
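In this reporter-derepression format, murine cells bearing a silenced integrated CMV-GFP locus incubate with test compound (30 h, 37 C), then are washed and imaged; fluorescent objects of 20–120 um count as induced cells.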
Vif-APOBEC3F blk: blocks the Vif interaction with APOBEC3F; HeLa A3F-eYFP + Vif (tagged APOBEC3F with the HIV-1 protein that degrades it), YFP fluorescence increase; Potency, µM (titrated, usually from 46.1 µM), inactives show at the top dose activity, negative = active; hit rate 0.2% among 390,000; AID 602313; further: % of control where 0% means no effect; nearly all actives have a fitted effect of over 65% in size
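HeLa cells stably expressing A3F-eYFP plus Vif, plated and incubated overnight at 37 deg C, then exposed to compounds overnight at 37 deg C. Blocked degradation read as raised yellow fluorescence (Ex 488/Em 500-530).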
Numbers without * were called inactive; ? = inconclusive; . = not tested or not shown; [ ] = another dose, or the depositor's remark. Unless noted, the call rests on the fitted dose curve; in most records, active means well fitted curve in the direction sought with a large enough effect; inconclusive means small, poorly fitted or top-dose-only effect, or another doubt; inactive means no such curve, though single readings can be large; an effect the other way counts as inactive or inconclusive. Potency means the concentration at half of the fitted maximal effect.

SMILES	PINK1 expr mod	Vif-APOBEC3G blk	Epigenetic derep	Vif-APOBEC3F blk
Cc1csc(C(C)N(C)C(=O)c2cc(NC(=O)C3CCC3)c3c(c2)nc(-c2ccncc2)n3C)n1 (stereo unspecified)	0%	.	.	.
CCOC(=O)Cc1nnc2c(Nc3ccc(Cl)cc3)nc3nonc3n12	45µM*	0%	0%	2%
CN(C)CC(C)(O)c1ccc2c(c1)CN(Cc1cnn(-c3ccccc3)c1)CCO2 (stereo unspecified)	0%	.	.	.
O=C(NNc1ccccc1[N+](=O)[O-])Nc1ccc(Cl)c(Cl)c1	?	-4%	1%	?
Cc1ccccc1C(=O)NC(C)c1nnc2n1CCN(Cc1ccc(F)cc1)CC2 (stereo unspecified)	0%	.	.	.
COC(=O)Cn1cc(/C=N/NC(=O)c2ccc(C#N)cc2F)c2ccccc21	11µM*	0%	-1%	-2%
C(=C\c1ccco1)/C1=NN(c2ccccc2)C(c2ccco2)C1 (stereo unspecified)	?	?	?	25µM*
O=C(CC1Nc2ccccc2NC1=O)Nc1cc(Cl)cc(Cl)c1 (stereo unspecified)	8.9µM*	-1%	0%	-2%
Cc1cc(C(=O)NCc2nc(-c3cccc(NC(=O)c4cc(C)oc4C)c3)oc2C)nc(C)n1	1%	.	.	.
CCN1CCS/C1=C/C=C/C1=[N+](CC)CCS1	16µM*	0%	-2%	-1%
Cc1ccc2c(c1)CN(CCNC(=O)C(C)Oc1ccccc1)CC(C)O2 (stereo unspecified)	-1%	.	.	.
COc1ccc(NC(=O)c2cccc(NC(=O)C(C)C)c2)c([N+](=O)[O-])c1	15%	1%	-1%	-3%
COc1cccc(/C(O)=C/c2nc3ccc(C(=O)NCCc4ccc(Cl)cc4)cc3[nH]c2=O)c1	1%	?	7.9µM*	5µM*
CC(C)N1CC=C2C(C#N)=C(N)C(C#N)(C#N)C(c3ccccc3)C2C1 (stereo unspecified)	7.9µM*	-4%	1%	?
Cc1ccc2ccc3cc(C(=O)N4CCN(c5ccccc5F)CC4)nc3c2[nH]1	3%	-5%	1%	-2%
CCOC(=O)c1c(/N=C/N(C)C)sc(C)c1C	-1%	1%	0%	-2%
Cc1cccc2cc3c(N)c(C(=O)N4CCc5ccccc54)sc3nc12	9%	?	?	4.5µM*
O=C(NCCN1CCOCC1)c1ccc2c(c1)N(Cc1c(F)cccc1Cl)C(=O)c1ccccc1S2	-1%	-9%	-3%	-7%
CC(C)OC(=O)c1cc(C(=O)c2cc(F)ccc2O)coc1=N	-2%	?	2%	11µM*
CCN(CC)S(=O)(=O)c1cc([N+](=O)[O-])ccc1NNC(=O)Nc1ccc(Cl)c(Cl)c1	14µM*	2%	-1%	0%
O=C(CSc1nc2ccccc2c(=O)n1Cc1ccccc1)NCc1ccco1	5.6µM*	0%	0%	-8%
Cc1cccc(Oc2nc3c(C)cccn3c(=O)c2/C=C(\C#N)c2nc3ccccc3[nH]2)c1	8%	-3%	7.1µM*	?
O=C(Cc1n[nH]c(=O)c2ccccc12)OCC(=O)c1ccc(F)cc1	1%	-4%	.	-21%
O=c1oc2ccccc2cc1-c1nc2ccccc2o1	0%[38.3 µM]	-20%	3%	-21%
O=C(NCC1CCC2(CCN(Cc3ccc4ncccc4c3)CC2)O1)C1CCCO1 (stereo unspecified)	0%	.	.	.
SMILES	PINK1 expr mod	Vif-APOBEC3G blk	Epigenetic derep	Vif-APOBEC3F blk
CCCCCc1c(CC)ncn1CCc1ccccc1OC	32µM*	.	.	.
Cc1ccc(NC(=O)CSc2nc(-c3ccc(C(C)(C)C)cc3)nc3cc(=O)[nH]n23)cc1C	28%	-3%	-3%	?
O=C(Oc1ccc(Cl)c2cccnc12)c1ccco1	4%	11µM*	?	-7%
CCN(Cc1ccncc1)Cc1ccc2c(c1)CN(C(=O)c1ccccc1)CCO2	-1%	.	.	.
CCCOc1ccc(C2C(C(=O)c3cc4ccccc4o3)=C(O)C(=O)N2c2cc(C)on2)cc1OC (stereo unspecified)	0%	-1%	.	-22%
CC(C)(CNC(=O)c1cnn(-c2ncc3c(n2)-c2ccccc2CCC3)c1C1CC1)N1CCOCC1	0%	.	.	.
CCOc1ccc(NC(=O)c2sc3nc4c(c(-c5ccc(OC)cc5)c3c2N)C(=O)CC(C)(C)C4)cc1	3%	.	11µM*	.
COc1cc([N+](=O)[O-])ccc1NC(=S)Nc1cc(C(=O)OC(C)C)cc(C(=O)OC(C)C)c1	16µM*	-2%	-1%	-6%
N#C/C(=C/c1ccc(Sc2nc3ccccc3[nH]2)o1)c1cccc(F)c1	?	2%	5%	-9%
Cc1ccc(C)c(NC(=O)c2ccccc2O)c1	16µM*	-10%	3%	-5%
COc1cc(-c2nc3ccc(C)cn3c2NCc2ccccc2)ccc1SC1CCCCC1	?	10µM*	.	-1%
CC(=O)c1ccc(F)c(-c2cc(C)cc3c2OC(CNC(=O)c2cnc4ccccn4c2=O)C3)c1 (stereo unspecified)	1%	.	.	.
Cc1ccc(Nc2sc(C(=O)c3ccccc3)c(N)c2C(=O)Nc2ccc(Cl)cc2)cc1	40µM*	-5%	-1%	-14%
COc1ccccc1-n1cc(C(=O)NCCN2Cc3ccccc3OC(c3ccsc3)C2)cn1 (stereo unspecified)	1%	.	.	.
CCOC(=O)c1ccc(NC(=O)CSc2nc(-c3ccc(OC)cc3)cc(C(F)(F)F)c2C#N)cc1	2%	?	?	25µM*
O=C(NCc1cccc(F)c1)c1cccc2c1C(=O)c1ccc(N3CCCC3)cc1S2(=O)=O	2%	?	.	?
Cc1ccc(CSc2nc(-c3ccc(C(C)(C)C)cc3)nc3cc(=O)[nH]n23)cc1	1%	10µM*	-3%	2%
Cc1noc(C)c1CC(=O)NCC1Cc2cc(-c3cccc(OC(F)(F)F)c3)ccc2O1 (stereo unspecified)	0%	.	.	.
O=C(NCCN1Cc2ccccc2OC(c2ccsc2)C1)c1cncs1 (stereo unspecified)	-1%	.	.	.
O=C1S/C(=C\c2ccc(N3CCOCC3)o2)C(=O)N1c1ccccc1	?	4.5µM*	14µM*	?
Cc1ccc2oc(-c3cc(NC(=O)c4cccs4)cc(C)c3O)nc2c1	-1%	-1%	0%	1%
O=C(NCc1nnc2n1CCN(Cc1ccc(C(F)(F)F)cc1)CC2)c1cccc(F)c1	-1%	.	.	.
COc1ccc(C(=O)c2sc3nc(-c4ccccc4)ccc3c2N)cc1	5%	?	?	3.5µM*
O=C(NCc1cccc(F)c1)c1cccc2c1C(=O)c1ccc(N3CCC(Cc4ccccc4)CC3)cc1S2(=O)=O	2%	11µM*	.	32µM*
COc1cccc(Nc2ncc3nc(CCc4ccccc4)c(=O)n(Cc4cccs4)c3n2)c1	28µM*	.	.	.
COc1ccc(NC(=O)CSc2nnc(C)c3ccccc23)cc1	2%	-28%	.	-1%
CC(C)(C)CC(C)(C)N=C1Nc2ccc(Cl)cc2NC12C[C@H]1CCC(=O)N3CC[C@@H](C2)[C@@H]13 (stereo partly specified)	.	-8%	.	.
Cc1ccccc1NC(=O)c1cc(C(=O)c2cc(Cl)ccc2O)cn(-c2ccccc2C)c1=O	16µM*	0%	-1%	-12%
N#CC(C(=O)NCc1ccccc1)c1nc2ccccc2nc1N1CCCC1 (stereo unspecified)	?	-1%	?	10µM*
